SMILES strings stand for the structures. Records with an inconclusive call do not appear. More than one record can exist for a structure, and the calls need not agree. Active and inactive are the calls of the source. The call rests on the fitted dose curve; in most records, active means well fitted inhibition curve with a large enough effect; inconclusive means small, poorly fitted or top-dose-only effect; inactive means no such curve, though single readings can be large or run the other way.
On the % scale 0 is the no-effect control and ±100 the full control effect; potency means the concentration at half of the fitted maximal effect.

M-phase phosphoprotein 8 (Homo sapiens), sequence (Q99549 whole entry, looked up): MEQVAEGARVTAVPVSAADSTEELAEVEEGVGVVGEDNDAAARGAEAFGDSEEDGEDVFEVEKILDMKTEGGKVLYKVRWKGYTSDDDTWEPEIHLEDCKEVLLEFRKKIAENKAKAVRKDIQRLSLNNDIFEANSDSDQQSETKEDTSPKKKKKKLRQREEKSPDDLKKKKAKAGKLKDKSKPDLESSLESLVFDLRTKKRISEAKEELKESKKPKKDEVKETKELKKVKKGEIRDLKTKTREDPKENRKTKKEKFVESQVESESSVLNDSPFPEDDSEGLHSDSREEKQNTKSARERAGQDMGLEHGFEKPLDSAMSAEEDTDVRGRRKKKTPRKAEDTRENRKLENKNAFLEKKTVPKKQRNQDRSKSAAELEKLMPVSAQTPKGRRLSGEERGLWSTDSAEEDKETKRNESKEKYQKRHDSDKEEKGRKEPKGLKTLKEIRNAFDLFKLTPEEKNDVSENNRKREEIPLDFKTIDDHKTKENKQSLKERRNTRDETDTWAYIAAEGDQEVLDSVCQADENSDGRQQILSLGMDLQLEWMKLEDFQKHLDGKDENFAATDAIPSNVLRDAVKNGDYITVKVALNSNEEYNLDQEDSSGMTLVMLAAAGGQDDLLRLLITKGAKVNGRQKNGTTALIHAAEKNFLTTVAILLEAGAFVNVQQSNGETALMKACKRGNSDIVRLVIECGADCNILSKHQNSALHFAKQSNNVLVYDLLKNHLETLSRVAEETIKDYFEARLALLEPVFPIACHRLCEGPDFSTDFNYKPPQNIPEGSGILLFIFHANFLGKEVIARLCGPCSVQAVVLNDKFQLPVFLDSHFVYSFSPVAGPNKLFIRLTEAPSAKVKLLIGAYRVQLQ

This assay addresses M-phase phosphoprotein 8 (Homo sapiens) (UniProt Q99549). The assay can be described thus: qHTS Validation Assay for Inhibitors for MPP8 Chromodomain Interactions with Methylated Histone Tails (AID 488949). Further: nearly all actives have a fitted effect of over 55% in size. On activity change, negative = inhibition: top concentration of the series differs between compounds. The settings on record: AlphaScreen MPP8 binding to H3K9me3 peptide; series mostly up to 57.1 µM; activity change, negative = inhibition: at the top concentration. An excerpt: As our understanding of epigenetics expands, it is becoming clear that players in this field are potential targets for drug development. This area of epigenetic therapy has established applications for the treatment of cancer and neurological diseases. We have been involved in this field for a number of years and have performed high-throughput screens to identify the first small molecule inhibitors of protein methyltransferases. These methyltransferases target multiple substrates, and thus regulate many arms of an epigenetic pathway. The methylation of different substrates often generates docking sites for effector proteins that harbor binding domains (chromo, tudor, PHD, MBT and ANK repeats). It has been proposed that the binding sites generated for different proteins by these post-translational modifcations mediate downstream effects on chromatin. Consistent with this theory, di- and tri-methylation of histone H3K9 facilitates the binding of heterochromatin protein HP1. The HP1 protein harbors a chromodomain that is responsible for the methyl-dependent interaction between HP1 and lysine 9 of histone H3. HP1 was first described in flies as a heterochromatin associated protein that can regulate gene silencing. It harbors a chromodomain that binds H3K9me3. In addition, it harbors a chromoshadow domain that interacts with a large number of proteins that are involved in heterochromatin formation and gene repression. There are three highly related HP1 isoforms. All three variants are associated with pericentric heterochromatin and it is not clear whether they have specific or redundant functions. MPP8 is also involved in the repression of gene in euchromatic regions (unpublished data) and like HP1 its chromodomain binds H3K9me3. MPP8 harbors an ankyrin repeat region that is likely involved in binding and recruiting interacting proteins with transcriptional repressive function, much like the chromoshadow domain of HP1 does. We hypothesize that by inhibiting specific protein-protein interactions we will be able to develop compounds that block a single arm of an epigenetic pathway. The specificity attained by blocking a single protein-protein interaction will be far greater than that attained by blocking the enzyme that regulates one of many interactions. Low-affinity protein-protein interactions (Kd in the single- to double-digit micromolar range) such as those discussed here have been very difficult to assay by traditional techniques such as fluorescence polarization or fluorescence resonance energy transfer. We have developed a sensitive chemiluminescence-based assay (Quinn, et al. 2009), which serves as the starting point for this project. The following is a validation assay to identify lead compounds that can block methyl-dependent protein-protein interactions (specifically MPP8), which can be used as probes to analyze these methyl-driven interactions and perhaps even developed into targeted epigenetic therapies. Assay Provider: Mark T. Bedford, MD Anderson Screening Center PI: Austin, C.P. Screening Center: NIH Chemical Genomics Center [NCGC]
To each well, 2 uL of MPP8 protein (final 50 nM) and 1 uL biotinylated histone peptide trimethylated at Lys9 [b-H3(1-18)K9me3] (final 50 nM) was added in 1x PBS buffer, pH 7.4, containing 0.01% Tween-20 using a nanoliter dispenser. Formation of a protein-peptide complex proceeded at room temperature for 30 min. A Kalypsys pin-tool was employed to transfer 23 nL of library compound solution in DMSO to each well. Aurintricarboxylic acid (ATA) was used as an intraplate control with a 12-point titration in duplicate. Following a 30 min incubation of the protein-peptide complex with compounds at room temperature, a mixture of 40 ug/mL each streptavidin-coated donor and nickel chelate acceptor AlphaScreen beads (final 10 ug/mL) was added in a 1 uL dispense for a final volume of 4 uL. Plates were incubated protected from the light for 30 min at room temperature. […]
For the molecule `O=Nc1ccc2oc(=O)ccc2c1`, the Potency was 39.8 µM (active). Take `CN(C)C(N)=NCCC[C@H](N)C(=O)O`: the Potency entry was “inactive”. Take `CC(C)(C)c1ccc(S(=O)(=O)/C=C/C#N)cc1`: the Potency was 20 µM (active) and inactive. Still for that read-out and setting: under `CCCCCCCCCCCCCCCCCC(=O)OC(CC(=O)O)C[N+](C)(C)C` (stereo not given) stands “inactive”; under `CC(C)(C=O)Cc1cc(C(C)(C)C)c(O)c(C(C)(C)C)c1`, “inactive”.

`O=[N+]([O-])c1ccc(CSc2ncnc3c2ncn3[C@@H]2O[C@H](CO)[C@@H](O)[C@H]2O)cc1`: the “activity change, negative = inhibition” value was 0.544% (inactive).

As for `COc1ccccc1CNCCCCCCNCCCCCCCCNCCCCCCNCc1ccccc1OC`, the Potency was 50.1 µM (active). Still for that read-out and setting: under `O=C1O/C(=C/Br)CCC1c1cccc2ccccc12` (stereo not given) stands “inactive”; under `COc1cc2nc(N3CCN(C(=O)OCc4ccccc4)C(C(=O)NC(C)(C)C)C3)nc(N)c2cc1OC` (stereo not given), “inactive”. For `OC[C@H]1O[C@@H](n2cnc3c(Nc4ccccc4)ncnc32)[C@H](O)[C@@H]1O`, the “activity change, negative = inhibition” value was 10.2% (inactive). As to `CN1CCC[C@H]1c1cccnc1`, the Potency result is “inactive”. Regarding `NC[C@H]1O[C@@H](n2cnc3c(N)ncnc32)[C@H](O)[C@@H]1O`, the “activity change, negative = inhibition” value was 5.07% (inactive).

Consider `CN1CCc2cccc3c2C1Cc1ccc(O)c(O)c1-3` (stereo not given), for which the Potency was 20 µM (active). Turning to `NO`, the Potency entry was “inactive”.

For the molecule `CN1CCc2ccccc2Cc2[nH]c3ccccc3c2CC1`, the Potency is 50.1 µM (active) and inactive. On to `COc1cc(SC)ccc1C(=O)N1CCC(Cc2ccccc2)CC1`, for which the “activity change, negative = inhibition” value is 12.7% (inactive). Regarding `CNC(=O)[C@H]1O[C@@H](n2cnc3c(NCc4cccc(I)c4)ncnc32)[C@H](O)[C@@H]1O`, the “activity change, negative = inhibition” value was -6.25% (inactive). For `O=C(c1ccc(OCCCc2cnc[nH]2)cc1)C1CC1`, the “activity change, negative = inhibition” value was 1.19% (inactive).

Consider `CN(C)CCC(c1ccc(Cl)cc1)c1ccccn1` (stereo not given), for which the Potency result is “inactive”. Same read-out and setting: under `O=C1NC(O)=NC1(c1ccccc1)c1ccccc1` stands “inactive”. As to `CSc1nc(N)c2ncn([C@@H]3O[C@H](COP(=O)(O)OP(=O)(O)OP(=O)(O)O)[C@@H](O)[C@H]3O)c2n1`, the “activity change, negative = inhibition” value was 11.5% (inactive).

For `CCc1c(C(=O)NCCc2ccc(N3CCCCC3)cc2)[nH]c2ccc(Cl)cc12`, the “activity change, negative = inhibition” value was 0.852% (inactive). In the case of `CO/N=C(\C(=O)N[C@@H]1C(=O)N2C(C(=O)O)=C(COC(C)=O)CS[C@H]12)c1csc(N)n1`, the “activity change, negative = inhibition” value was 6.01% (inactive). As for `OCC1O[C@H](O)C(Cl)C(O)C1O` (stereo not given in full), the Potency entry was “inactive”. As to `NC(=S)c1ccc[n+]([C@@H]2O[C@@H](COP(=O)([O-])OP(=O)(O)OC[C@H]3O[C@@H](n4cnc5c(N)ncnc54)[C@H](OP(=O)(O)O)[C@@H]3O)C(O)C2O)c1` (stereo not given in full), the “activity change, negative = inhibition” value is -5.42% (inactive). Consider `CCCCCCCCCCCCCCCCCCNC(=O)OCC(COP(=O)([O-])OCC[n+]1ccsc1)OC` (stereo not given), for which the Potency result is “inactive”.

Consider `C[C@@H](NC(=O)/C(C#N)=C/c1ccc(O)c(O)c1)c1ccccc1`, for which the Potency is 10 µM (active). As to `CN[C@H](CC(C)C)C(=O)N[C@H]1C(=O)N[C@@H](CC(N)=O)C(=O)N[C@H]2C(=O)N[C@H]3C(=O)N[C@H](C(=O)N[C@H](C(=O)O)c4cc(O)cc(O)c4-c4cc3ccc4O)[C@H](O)c3ccc(c(Cl)c3)Oc3cc2cc(c3O[C@@H]2O[C@H](CO)[C@@H](O)[C@H](O)[C@H]2O[C@H]2C[C@](C)(N)[C@H](O)[C@H](C)O2)Oc2ccc(cc2Cl)[C@H]1O`, the “activity change, negative = inhibition” value is -12.9% [at 114 µM] (inactive). In the case of `O=[N+]([O-])c1ccc2c(c1)S(=O)(=O)C=C2`, the “activity change, negative = inhibition” value was 2.88% (inactive).

Regarding `CN1C2CCC1CC(OC(=O)C(O)c1ccccc1)C2` (stereo not given), the Potency result was “inactive”. As for `Cc1cc(NC(=O)Nc2ccc3c(ccn3C)c2)sn1`, the “activity change, negative = inhibition” value is 5.81% (inactive). For `C#CCN1C(C)=C(C(=O)OC)C(c2cccc([N+](=O)[O-])c2)C(C(=O)OCC)=C1C` (stereo not given), the “activity change, negative = inhibition” value is -7.84% (inactive). Regarding `N.N.O=C(O)C1(C(=O)O)CCC1.[Pt]`, the Potency is 31.6 µM (active).

For the molecule `C=CC(C)=C[C@@]1(C)SC(=O)C(C)=C1O`, the “activity change, negative = inhibition” value is 6.87% (inactive).

`Cc1ccc(S(=O)(=O)/C=C/C#N)cc1`: the “activity change, negative = inhibition” value is 5.81% (inactive). Still for that read-out and setting: under `Cn1ncc(S(=O)(=O)Cc2ccccc2)c(Br)c1=O` stands -5.7% (inactive).

For the molecule `COc1cccc(C(=O)NCCN2CCN(c3ccc(Cl)cc3)CC2)c1`, the Potency result is “inactive”.

Turning to `CCCCCCCCCCCCCCCC(=O)NCC(COP(=O)([O-])OCC[N+](C)(C)C)OCC` (stereo not given), the Potency result is “inactive”. For the molecule `O=C(O)c1cc(=O)c2c(Cl)cc(Cl)cc2[nH]1`, the Potency result was “inactive”. Consider `S=C(S)OC1CC2CC1C1CCCC21` (stereo not given), for which the Potency entry was “inactive”.
